Records with an inconclusive call do not appear. Some compounds were tested as several samples or in several runs, with calls that do not always agree. Activity calls are given as the source filed them. How the source made its calls, unless noted: active means hit-call score of the fitted dose curve at least 0.9, where 1 is the maximum; inactive means score below 0.9.
How the values were obtained:
[1] = CCTE_Shafer_MEA_dev_burst_rate: CCTE's Neural Network Formation Assay for Burst Rate, Shafer Lab (AID 2284042);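 on AC50: potency for loss of burst rate below DMSO control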
Summary of the method: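 Primary rat cortical neurons on PEI-coated 48-well MEA plates (laminin added with cells at plating) (16 electrodes/well), exposed from plating to day 12, dosing renewed at DIV 5 and 9. Burst rate averaged over active electrodes, recorded DIV 5, 7, 9, 12, summarized as AUC; loss versus DMSO.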

[2] = CCTE_Shafer_MEA_dev_per_burst_interspike_interval: CCTE's Neural Network Formation Assay for Burst Interspike Interval, Shafer Lab (AID 2284044);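 further: mean spike spacing inside bursts as AUC over recordings on days 5 7 9 12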;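 on AC50: potency for a decrease of within-burst interspike interval below DMSO level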
Summary of the method: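 Developmental network-formation MEA in primary rat cortical cultures with exposure spanning days 0–12. Within-burst ISI is averaged per well and integrated across recording days by area under the curve, with DMSO as negative control baseline.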

[3] = CCTE_Shafer_MEA_dev_burst_duration_mean: CCTE's Neural Network Formation Assay for Mean Burst Duration, Shafer Lab (AID 2284045);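 on AC50: curve fitted for loss meaning shorter burst duration than DMSO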
Summary of the method: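 Primary rat cortical neurons on PEI-coated 16-electrode MEA wells, exposed from plating through day 12 with compound renewed at DIV 5 and 9; spontaneous activity recorded days 5, 7, 9, 12. Well-mean burst duration collapsed as trapezoidal AUC, fitted for loss versus DMSO.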

[4] = CCTE_Shafer_MEA_dev_interburst_interval_mean: CCTE's Neural Network Formation Assay for Mean Interburst Interval, Shafer Lab (AID 2284046);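 further: well-mean interburst interval of bursting electrodes as AUC over four recording days; curve fitted for decrease in interburst interval relative to DMSO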
Summary of the method: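 Recordings on days 5, 7, 9 and 12 give well-mean interburst interval across actively bursting electrodes, summarized as area under the curve. Cultures: rat cortical neurons, continuous exposure from day 0, compound renewed at feeds; decrease analyzed versus DMSO.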

[5] = CCTE_Shafer_MEA_dev_inter_network_spike_interval_mean: CCTE's Neural Network Formation Assay for Mean Inter-network Spike Interval, Shafer Lab (AID 2284047);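 on AC50: potency for a decrease in mean inter-network spike interval below DMSO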
Summary of the method: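 Primary rat cortical neurons on 16-electrode MEA wells, exposed from plating day 0 through DIV 12, compound renewed at DIV 5 and 9 media changes. Mean interval between network-spike peaks recorded DIV 5, 7, 9, 12; collapsed as trapezoidal AUC, fitted downward versus DMSO.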

[6] = CCTE_Shafer_MEA_dev_network_spike_number: CCTE's Neural Network Formation Assay for Number of Network Spikes, Shafer Lab (AID 2284048);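 further: synchronized bursts across electrodes counted on days 5 7 9 12 and integrated as AUC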;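 on AC50: fit as a loss of signal meaning fewer network spikes than DMSO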
Summary of the method: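 Primary rat cortical neurons were seeded at 1.5 x 10^5 cells/well on PEI-coated 16-electrode MEA wells with laminin, exposed from plating day 0, compound renewed at DIV 5 and 9. Network spikes were recorded on days 5, 7, 9, 12 and summarized as trapezoidal AUC versus DMSO.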

[7] = CCTE_Shafer_MEA_dev_network_spike_peak: CCTE's Neural Network Formation Assay for Mean Number of Electrodes in Network Spike, Shafer Lab (AID 2284049);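 on AC50: fitted for loss of signal meaning fewer electrodes in network spikes than DMSO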
Summary of the method: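 Continuous 12-day exposure of rat cortical cultures, starting at plating, on MEA plates. Endpoint: electrodes participating in network-spike peaks, AUC across DIV 5–12, DMSO as negative control.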

DIO2 (gene 1734) = test: CCTE_GLTED_hDIO2: CCTE's human Deiodinase 2 (DIO2) Inhibition Assay, Great Lakes Toxicology and Ecology Division (GLTED) Lab (AID 2284050; active means hit-call score of the fitted dose curve at least 0.9, where 1 is the maximum)
Summary of the method: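 Cell-free human DIO2 enzyme was incubated with test chemical for 3 h; iodide liberated from substrate was then quantified by the Sandell-Kolthoff reaction (absorbance), run in triplicate. Loss of signal versus DMSO baseline indicated inhibition.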

[8] = CCTE_Shafer_MEA_dev_bursting_electrodes_number: CCTE's Neural Network Formation Assay for Number of Bursting Electrodes, Shafer Lab (AID 2284043; active means hit-call score of the fitted dose curve at least 0.9, where 1 is the maximum;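 on AC50: potency is for loss of bursting electrodes relative to DMSO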)
Summary of the method: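 Primary rat cortical neurons were cultured on PEI-coated 48-well MEA plates (16 electrodes/well) and exposed from plating through day 12, with compound renewed at feeds on DIV 5 and 9. Electrodes bursting ≥1 per 2 min were counted on DIV 5, 7, 9, 12; trapezoidal AUC taken.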

[9] = target: Estrogen receptor (Homo sapiens) (UniProt P03372); test: CCTE_Deisenroth_AIME_384WELL_LUC_Shift: CCTE's 384-well Estrogen Receptor Transactivation Assay with AIME metabolic competence data shift (ERTA luciferase; difference in metabolism positive and negative), Deisenroth Lab (AID 2284041);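 further: shift is response with S9 minus without S9 so positive means metabolism raised ER signal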
Summary of the method: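 Here, parent compounds undergo 2 h phase I metabolism by PB/BNF-induced rat S9 before 24 h transactivation in VM7Luc4E2 cells; the curve models S9-positive minus S9-negative response over a 10-point series.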

Measured: AC50

Sequence of Estrogen receptor (Homo sapiens) (P03372 whole entry, looked up): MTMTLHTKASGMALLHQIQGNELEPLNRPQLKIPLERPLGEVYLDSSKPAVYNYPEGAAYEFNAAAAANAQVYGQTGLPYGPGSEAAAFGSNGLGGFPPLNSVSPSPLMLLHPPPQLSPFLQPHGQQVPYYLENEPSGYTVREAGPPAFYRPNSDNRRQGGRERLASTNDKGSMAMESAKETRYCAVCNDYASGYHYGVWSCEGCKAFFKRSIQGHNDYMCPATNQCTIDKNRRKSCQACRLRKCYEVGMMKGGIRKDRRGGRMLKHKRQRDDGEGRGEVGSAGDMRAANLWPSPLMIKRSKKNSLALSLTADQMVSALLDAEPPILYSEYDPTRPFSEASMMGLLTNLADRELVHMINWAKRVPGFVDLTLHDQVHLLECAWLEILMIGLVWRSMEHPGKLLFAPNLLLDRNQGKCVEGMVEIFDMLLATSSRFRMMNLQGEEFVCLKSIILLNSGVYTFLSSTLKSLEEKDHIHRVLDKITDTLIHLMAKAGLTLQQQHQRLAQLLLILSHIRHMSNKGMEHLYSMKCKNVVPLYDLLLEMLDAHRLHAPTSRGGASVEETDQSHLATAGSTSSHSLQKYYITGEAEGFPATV

O=C(O)C(F)(F)C(F)(F)C(F)(F)C(F)(F)C(F)(F)C(F)(F)C(F)(F)C(F)(F)C(F)(F)C(F)F
active: DIO2 (gene 1734) 59.3 µM
inactive: [1] | [2] | [3] | [4] | [5] | [6] | [7]

OC[C@@H](O)[C@@H](O)[C@H](O)[C@@H](O)CO
inactive: [1] | [8] | [2] | [3] | [4] | [5] | [6] | [7]

N=C(N)C(F)(F)C(F)(F)C(F)(F)C(F)(F)C(F)(F)C(F)(F)C(F)(F)F
inactive: [1] | [8] | [2] | [3] | [4] | [5] | [6]
active: [7] 26.8 µM

OCCCC(F)(F)C(F)(F)C(F)(F)F
inactive: [1] | [2] | [3] | [4] | [5] | [6] | [7]

C(=C(c1ccccc1)c1ccccc1)c1ccccc1
active: [9] 0.869 µM

FC(F)(F)C(F)(F)C(F)(F)C(F)(F)C(F)(F)C(F)(F)CC1CO1 (stereo not given)
inactive: [1] | [2] | [3] | [4] | [5] | [6] | [7]

OCC(F)(F)C(F)(F)C(F)(F)F
inactive: [1] | [8] | [2] | [3] | [4] | [5] | [6] | [7]

O=C(O)C(F)(F)C(F)(F)C(F)F
inactive: [1] | [8] | [2] | [3] | [4] | [5] | [6] | [7]

NC(=O)C(F)(F)C(F)(F)C(F)(F)C(F)(F)F
inactive: [1] | [2] | [3] | [4] | [5] | [6] | [7]

CNC(=S)NC
inactive: [9]

O=C(O)C(F)(F)C(F)(F)C(F)(F)C(F)(F)C(F)(F)C(F)(F)C(F)(F)C(F)(F)C(F)(F)C(F)(F)C(F)(F)C(F)(F)F
active: DIO2 (gene 1734) 74.9 µM

OCC(F)(F)C(F)(F)C(F)(F)C(F)(F)C(F)(F)C(F)F
inactive: [1] | [8] | [2] | [3] | [4] | [5] | [6] | [7]

O=C(O)C=C(C(F)(F)F)C(F)(F)F
inactive: [1] | [8] | [2] | [3] | [4] | [6] | [7]
active: [5] 15 µM

COC(=O)CCC(F)(F)C(F)(F)C(F)(F)C(F)(F)F
inactive: [1] | [2] | [3] | [4] | [5] | [6] | [7]

CCN(Cc1cccc(S(=O)(=O)O)c1)c1ccc(C(=C2C=CC(=[N+](CC)Cc3cccc(S(=O)(=O)O)c3)C=C2)c2ccc(O)cc2S(=O)(=O)[O-])cc1
active: DIO2 (gene 1734) 48.5 µM
inactive: [9]

c1ccc(B(c2ccccc2)c2ccccc2)cc1
active: DIO2 (gene 1734) 57.7 µM

Cc1ccc(S(=O)(=O)OCC(F)(F)C(F)(F)C(F)(F)C(F)(F)C(F)(F)C(F)F)cc1
inactive: [1] | [2] | [3] | [4] | [5] | [6] | [7]

O=S(=O)(OCC(F)F)C(F)(F)F
inactive: [1] | [8] | [2] | [3] | [4] | [5] | [6] | [7]

CC/C=C\CCOC(C)=O
inactive: [9]

O=S(=O)(OCCOC(F)(F)F)C(F)(F)F
inactive: [1] | [2] | [3] | [4] | [5] | [6] | [7]

O=C(Cl)C(F)(F)C(F)(F)C(F)(F)C(F)(F)C(F)(F)C(F)(F)C(F)(F)C(F)(F)F
active: DIO2 (gene 1734) 69.4 µM

CC(CCl)OP(=O)(OC(C)CCl)OC(C)CCl (stereo not given)
inactive: [1] | [8] | [2] | [3] | [4] | [5] | [6] | [7]
active: [7] 50 µM

CC(C)(C)C(=O)CC(=O)C(F)(F)C(F)(F)C(F)(F)F
active: [8] 15 µM | [7] 23.7 µM
inactive: [1] | [2] | [3] | [4] | [5] | [6]

CC(Cc1ccc(O)c(O)c1)C(C)Cc1ccc(O)c(O)c1 (stereo not given)
active: DIO2 (gene 1734) 19.3 µM

O=C(O)C(F)(F)C(F)(F)C(F)(F)C(F)(F)C(F)(F)C(F)(F)C(F)(F)C(F)(F)Cl
inactive: [1] | [8] | [2] | [3] | [4] | [5] | [6] | [7]
active: DIO2 (gene 1734) 100 µM

FC(F)(F)C(F)(F)CNCC(F)(F)C(F)(F)F
inactive: [1] | [8] | [2] | [3] | [4] | [5] | [6] | [7]

C=CC(=O)OCC(F)(F)C(F)(F)C(F)(F)C(F)(F)COC(=O)C=C
inactive: [5]
active: [1] 4.18 µM | [8] 2.08 µM | [2] 4.18 µM | [3] 2.87 µM | [4] 4.2 µM | [6] 2.28 µM | [7] 4.19 µM | DIO2 (gene 1734) 12.8 µM

O=P(O)(O)OCCC(F)(F)C(F)(F)C(F)(F)C(F)(F)C(F)(F)C(F)(F)F
active: [8] 0.1 µM
inactive: [1] | [2] | [3] | [4] | [5] | [6] | [7]

FC(F)(F)C(F)(F)C(F)(F)C(F)(F)C(F)(F)CCI
active: [8] 0.822 µM | [7] 22.3 µM
inactive: [1] | [2] | [3] | [4] | [5] | [6]

CCCCCCC(C)OC(=O)CCCCC(=O)OC(C)CCCCCC (stereo not given)
inactive: [9]

OCC(F)(F)C(F)(F)C(F)(F)C(F)F
inactive: [1] | [2] | [3] | [4] | [5] | [6] | [7]

O=C(O)C(F)(F)C(F)(F)C(F)(F)F
inactive: [1] | [8] | [2] | [3] | [4] | [5] | [6] | [7]

— PubChem BioAssay (EPA / NIEHS)
